# In the supplement of paper PMC8285479:
# Where a name gives a salt, the structure may show the parent alone. ± gives the standard deviation of the averaged measurements. Whole data set: some 1,900 compounds, median “normalised cell viability (NPI; 0 = phenylarsine oxide control, 1 = DMSO control)” near 1, cut for the lowest 2% near 0.039. The sample as a whole holds a higher share of the lowest values than the screen did.
# Test system: NCI-H1944
# Experiment: normalised cell viability (NPI; 0 = phenylarsine oxide control, 1 = DMSO control) (fraction of DMSO control); NCI-H1944 is a non-small cell lung cancer line; higher = more viable cells (less compound toxicity)
# Conditions: 6 days
# [1] = glucocorticoid arm: hydrocortisone 2.75 uM co-treatment, compound 1 µM
# [2] = glucocorticoid arm: hydrocortisone 2.75 uM co-treatment, compound 5 µM
# [3] = glucocorticoid arm: hydrocortisone 2.75 uM pre-treated 2 days and continued, compound 1 µM
# [4] = glucocorticoid arm: hydrocortisone 2.75 uM pre-treated 2 days and continued, compound 5 µM
# [5] = glucocorticoid arm: vehicle, compound 1 µM
# [6] = glucocorticoid arm: vehicle, compound 5 µM
# 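Note: CTB read-out in 384-well plates, triplicate wells, NPI normalised per plate against 1 µM phenylarsine oxide (0) and 0.1% DMSO (1) controls.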
SMILES,normalised cell viability [1],normalised cell viability [2],normalised cell viability [3],normalised cell viability [4],normalised cell viability [5],normalised cell viability [6]
NCc1c[nH]c(=S)n1[C@H]1CCc2c(F)cc(F)cc2C1 [Nepicastat (SYN-117) HCl],0.9937 ± 0.006,1,1.01 ± 0.022,0.98 ± 0.017,0.9937 ± 0.0085,0.9913 ± 0.0051
C=CC(=O)Nc1cc(Nc2nccc(-c3cn(C)c4ccccc34)n2)c(OC)cc1N(C)CCN(C)C,0.891 ± 0.003,0.842 ± 0.022,0.944 ± 0.015,0.916 ± 0.034,0.789 ± 0.028,0.762 ± 0.045
CC[C@@H]1SC2(CCN(C)CC2)NC1=O,1.02,1.01 ± 0.011,1.03 ± 0.029,1.02 ± 0.011,1.013 ± 0.0058,1.01 ± 0.012
O=C(N[C@@H](Cc1ccccc1)C(=O)CCl)OCc1ccccc1 [Z-L-Phe chloromethyl ketone],1.03 ± 0.01,0.028 ± 0.0044,1.02 ± 0.016,1.075 ± 0.0071,1.03 ± 0.01,0.149 ± 0.086
Cc1ccc(S(=O)(=O)N[C@@H](Cc2ccccc2)C(=O)CCl)cc1 [N-p-Tosyl-L-phenylalanine chloromethyl ketone],0.9977 ± 0.0032,1.01 ± 0.028,0.868 ± 0.25,1.02 ± 0.015,1.007 ± 0.0058,0.691 ± 0.057
CC(C)[C@H](NC(=O)OCc1ccccc1)C(=O)N[C@H](C=O)Cc1ccccc1,0.989 ± 0.011,0.987 ± 0.041,0.997 ± 0.0052,1.03 ± 0.085,1 ± 0.0087,1 ± 0.013
CC1=C(C(=O)OC2CCCCC2)C(c2ccc([N+](=O)[O-])cc2)C2=C(CC(C)(C)CC2=O)N1 (configuration not stated),1.03 ± 0.025,1.02 ± 0.023,1.03 ± 0.015,1.02 ± 0.026,1.017 ± 0.0058,1.003 ± 0.0058
C/C=C1\C(=O)C[C@H]2[C@@H]3CCC4=CC(=O)CC[C@]4(C)[C@H]3CC[C@]12C [(Z)-Guggulsterone],0.9933 ± 0.0015,0.98 ± 0.031,0.994 ± 0.02,0.964 ± 0.029,0.9953 ± 0.0035,0.9887 ± 0.0091
O=C(c1ccc(Cl)cc1)N1CCN(c2ccc([N+](=O)[O-])c3ncccc23)CC1,1.01 ± 0.013,1.01 ± 0.027,0.992 ± 0.014,0.996 ± 0.014,0.997 ± 0.015,1 ± 0.021
CN(C)C(=O)C(CCN1CCC(O)(c2ccc(Cl)cc2)CC1)(c1ccccc1)c1ccccc1 [Loperamide hydrochloride],0.9953 ± 0.0042,0.405 ± 0.032,1.017 ± 0.0058,0.87 ± 0.29,1,0.0171 ± 0.0045
O=C(CCCN1CCC(O)(c2ccc(Cl)cc2)CC1)c1ccc(F)cc1 [Haloperidol],0.996 ± 0.013,0.93 ± 0.023,1.01,1.01 ± 0.025,0.9843 ± 0.0035,0.985 ± 0.002
OC1(c2ccc(Cl)cc2)CCN(Cc2c[nH]c3ccccc23)CC1,0.972 ± 0.021,0.852 ± 0.052,1.003 ± 0.0061,1.04 ± 0.086,0.9753 ± 0.0065,0.988 ± 0.01
CN(C)C(=O)C(CCN1CCC(O)(c2ccc(Cl)cc2)CC1)(c1ccccc1)c1ccccc1 [Loperamide HCl],1.02 ± 0.026,0.893 ± 0.035,1.047 ± 0.0058,0.984 ± 0.012,1.017 ± 0.0058,0.919 ± 0.0099
Nc1nc2[nH]cnc2c(=S)[nH]1 [Thioguanine],0.931 ± 0.0046,0.423 ± 0.024,0.9813 ± 0.0011,0.754 ± 0.04,0.9133 ± 0.0051,0.119 ± 0.011
Cc1[nH]c2ccccc2c1CCNCc1ccc(/C=C/C(=O)NO)cc1 [Panobinostat (LBH589)],0.00703 ± 0.0011,0.00134 ± 0.00097,0.00592 ± 0.0022,0.00214 ± 0.0018,0.00625 ± 0.001,9e-05 ± 0.00045
Cc1[nH]c2ccccc2c1C1=C(NCCc2ccc(F)cc2)C(=O)N(C)C1=O,0.964 ± 0.019,0.962 ± 0.053,0.988 ± 0.011,0.973 ± 0.021,0.977 ± 0.007,0.9803 ± 0.0047
CC(C)N(CCCNC(=O)Nc1ccc(C(C)(C)C)cc1)C[C@H]1O[C@@H](n2ccc3c(N)ncnc32)[C@H](O)[C@@H]1O,1.003 ± 0.0058,1.07 ± 0.025,0.984 ± 0.0053,1.04 ± 0.01,1.002 ± 0.0068,1.002 ± 0.0076
CCOC(=O)[C@]12CC1/C(=N\O)c1ccccc1O2 (some centres not stated),1.017 ± 0.0058,1.01 ± 0.024,1.007 ± 0.0058,1.02,0.997 ± 0.013,1.002 ± 0.0068
C[N+](C)(C)CCO.[Br-] [Choline bromide],1.017 ± 0.0058,1 ± 0.019,1.017 ± 0.0058,1.02,0.995 ± 0.0078,0.998 ± 0.014
CC(C(=O)Nc1cccc(/N=C/c2c(O)ccc3ccccc23)c1)c1ccccc1 (configuration not stated) [Salermide],0.999 ± 0.014,1.01 ± 0.02,0.9942 ± 0.0055,1 ± 0.035,0.9967 ± 0.0083,1.002 ± 0.01
O=C(c1ccc(F)cc1)N1CCCC(c2nc(-c3ccc(F)cc3)no2)C1 (configuration not stated),1.03 ± 0.015,1.023 ± 0.0058,1.02 ± 0.011,1.013 ± 0.0058,1.01,1.001 ± 0.0078
Cn1ncnc1[C@H]1c2n[nH]c(=O)c3cc(F)cc(c23)N[C@@H]1c1ccc(F)cc1,0.996 ± 0.012,0.934 ± 0.028,1.01 ± 0.017,1.05 ± 0.015,0.436 ± 0.0095,0.28 ± 0.016
CCN(CC)CCCC(C)Nc1ccnc2cc(Cl)ccc12 (configuration not stated) [Chloroquine diphosphate],1 ± 0.015,0.752 ± 0.026,1.001 ± 0.009,0.963 ± 0.04,0.9793 ± 0.0076,0.947 ± 0.013
CCN(CC)CCCC(C)Nc1c2ccc(Cl)cc2nc2ccc(OC)cc12 (configuration not stated) [Quinacrine dihydrochloride],0.999 ± 0.021,0.00304 ± 0.0019,1.01 ± 0.023,1.01 ± 0.014,0.995 ± 0.014,0.00159 ± 0.0012
CS(=O)(=O)CCNCc1ccc(-c2ccc3ncnc(Nc4ccc(OCc5cccc(F)c5)c(Cl)c4)c3c2)o1 [Lapatinib ditosylate; Lapatinib; Lapatinib Ditosylate],0.9643 ± 0.0055,0.00258 ± 0.00055,0.968 ± 0.014,0.0327 ± 0.0022,0.947 ± 0.0092,0.00168 ± 0.00026
CS(=O)(=O)CCNCc1ccc(-c2ccc3ncnc(Nc4ccc(OCc5cccc(F)c5)c(Cl)c4)c3c2)o1 [Lapatinib Ditosylate (Tykerb)],0.945 ± 0.0092,0.916 ± 0.017,0.981 ± 0.021,0.938 ± 0.028,0.911 ± 0.02,0.868 ± 0.022
C=CC(=O)Nc1ccc2ncnc(Nc3ccc(OCc4cccc(F)c4)c(Cl)c3)c2c1,0.905 ± 0.016,0.854 ± 0.043,0.92 ± 0.014,0.93 ± 0.023,0.815 ± 0.021,0.623 ± 0.016
